Compounds with a hit are over-represented: about 3.4% of the library has one in this group of screens.
FBPA Giardia inh – qHTS Assay for Inhibitors of Fructose-1,6-bisphosphate Aldolase from Giardia Lamblia | A8B2U2 | purified Giardia FBPA | Potency, µM (highest dose often 59.6 µM), for the others: top-dose activity, negative = inhibition, usual class: inhibitors | AID 2451, 2010 | 0.71% of 290,000 active; note: nearly all actives have a fitted effect of over 55% in size
Target sequence (A8B2U2 whole entry, looked up): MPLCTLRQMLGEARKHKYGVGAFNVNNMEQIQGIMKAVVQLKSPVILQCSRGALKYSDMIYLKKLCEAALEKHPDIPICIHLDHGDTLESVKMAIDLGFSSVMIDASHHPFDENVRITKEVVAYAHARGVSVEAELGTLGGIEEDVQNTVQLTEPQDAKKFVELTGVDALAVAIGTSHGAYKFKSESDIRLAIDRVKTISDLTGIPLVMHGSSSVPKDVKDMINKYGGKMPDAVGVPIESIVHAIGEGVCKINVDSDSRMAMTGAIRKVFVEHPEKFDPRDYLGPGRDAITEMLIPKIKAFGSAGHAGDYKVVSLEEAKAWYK
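Giardia FBPA (40 nM reagent) was preincubated 10 min at RT with compound (up to 57.5 uM final), then substrate plus GAPDH/TPI/NAD/arsenate coupling system with diaphorase/resazurin was added; resorufin fluorescence (525/598 nm) was read after 20 min.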
Sm TGR block – qHTS Assay for the Inhibitors of Schistosoma Mansoni Peroxiredoxins; Schistosoma mansoni thioredoxin glutathione reductase (TGR), Q962Y6; purified TGR, DTNB reduction, TNB absorbance 405 nm; Potency, µM (titrated, usually from 114 µM), inactives show top-dose activity change, negative = inhibition, most hits filed as inhibitors; 3% of 360,000 active; note: nearly all actives have a fitted effect of over 60% in size
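TGR 20 nM + NADPH 100 uM (dispensed conc.), cpd preinc 15 min RT; start with NADPH (500 uM addition) then DTNB (15 mM addition). Kinetic TNB absorbance, 405 nm filter. Four-parameter Hill fit across titration.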
AmpC inh no detg – qHTS Inhibitors of AmpC Beta-Lactamase (assay without detergent); P00811; AmpC nitrocefin hydrolysis, absorbance 480 nm, 0.0001% Triton; Potency, µM (series often up to 57.1 µM), inactives show top-dose activity change, negative = inhibition, usual class: inhibitors; 0.52% of 330,000 active; AID 485341, 2010;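 note: plate controls were no compound for no effect and no enzyme for full effect; nearly all actives have a fitted effect of over 20% in size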
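20 mM phosphate pH 7.0 + 0.01% (detergent screen) or 0.0001% Triton X-100; 5.3 nM AmpC reagent; cpd preinc 15 min RT; nitrocefin (800 uM stock) to start; A480 q20 s × 4 min; Activity was normalised to no-enzyme and no-compound control wells.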
RE007 growth inh – qHTS Assay for Inhibitors of the HIV-1 protein Vpr; 0.21% of 360,000 active; S. pombe RE007 Vpr strain, BacTiter-Glo ATP luminescence, 24 h; Potency, µM (highest dose often 92.2 µM), for the others: at the top dose activity change, negative = less growth, actives largely listed as inhibitors; active = well fitted falling curve with a large enough effect; inconclusive = small, poorly fitted or top-dose-only effect; inactive = no such curve, though single readings can be large or run the other way; note: nearly all actives have a fitted effect of over 50% in size
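Fission yeast strain RE007, carrying one chromosomally integrated HIV-1 vpr copy, was seeded at OD 0.01 in PMG+AL medium with 23 nL pinned compound. After 24 h at 30 °C and 99% humidity, viability was read by BacTiter-Glo luminescence.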
AmpC inh detg – qHTS Inhibitors of AmpC Beta-Lactamase (assay with detergent); P00811; AmpC hydrolysis of nitrocefin, absorbance 480 nm, 0.01% Triton; Potency, µM (top dose mostly 114 µM), inactives show at the highest dose activity change, negative = inhibition, most hits filed as inhibitors; 0.041% of 370,000 active; AID 485294, 2010;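 note: 0% = no-compound wells and -100% = no-enzyme wells; nearly all actives have a fitted effect of over 25% in size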
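20 mM phosphate pH 7.0 + 0.01% (detergent screen) or 0.0001% Triton X-100; 5.3 nM AmpC reagent; cpd preinc 15 min RT; nitrocefin (800 uM stock) to start; A480 q20 s × 4 min; Activity was normalised to no-enzyme and no-compound control wells.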
Active calls of the source: *; ! = not confirmed by another sample. Unless noted, calls come from the whole dose curve; as a rule, active = well fitted curve in the direction sought with a large enough effect; inconclusive = small, poorly fitted or top-dose-only effect, or another doubt; inactive = no such curve, though single readings can be large; an effect the other way counts as inactive or inconclusive. Unless noted, % is set by controls: 0 for no effect and ±100 for the full control effect; potency is the fitted concentration of half-maximal effect.

How did COc1ccc(-c2cc(C(F)(F)F)nc(S(C)(=O)=O)n2)cc1 do in these assays?
FBPA Giardia inh: 1%; Sm TGR block: 25µM*; AmpC inh no detg: -5%; RE007 growth inh: -21%; AmpC inh detg: -1%

What do the screens show for `O=C1CC(Sc2nnc(-c3ccccc3)o2)C(=O)N1c1ccccc1` (centres undefined)?
FBPA Giardia inh: 0%; Sm TGR block: 3.5µM*; AmpC inh no detg: -20%; RE007 growth inh: 16µM*; AmpC inh detg: -4%

Results for CCOC(=O)c1nn(-c2ccccc2)c(=O)cc1SC1CCCCC1 ?
FBPA Giardia inh: 0%; AmpC inh no detg: -7%; RE007 growth inh: -16%; AmpC inh detg: -2%

Results for Oc1ccccc1C1Nc2cccc3cccc(c23)N1 ?
FBPA Giardia inh: -30%; Sm TGR block: 18µM*; AmpC inh no detg: -36%; RE007 growth inh: -7%; AmpC inh detg: 9%

Results for COc1cccc(CN2CC(C(=O)NCCn3ccc(C)n3)CCC2=O)c1 (centres undefined) ?
Sm TGR block: inconclusive; AmpC inh no detg: -6%; RE007 growth inh: 6%; AmpC inh detg: -13%

Results for Cc1ccc(/C=C/C(=O)N2CCN(S(=O)(=O)c3cccs3)CC2)o1 ?
FBPA Giardia inh: -4%; Sm TGR block: 8.9µM*; AmpC inh no detg: 3%; RE007 growth inh: 1%; AmpC inh detg: 0%

Results for CCOc1cccc(CNc2ccc(O)cc2)c1OCc1ccc(Cl)cc1 ?
FBPA Giardia inh: inconclusive; Sm TGR block: 32µM*; AmpC inh no detg: -34%; RE007 growth inh: -8%; AmpC inh detg: -16%

How did Cc1nnsc1C(=O)Oc1ccc(C#N)cc1 do in these assays?
Sm TGR block: 16µM*; AmpC inh detg: 10%

What do the screens show for `CCOC(=O)CCS(=O)(=O)c1nc(-c2ccccc2)cc(C(F)(F)F)n1`?
FBPA Giardia inh: 2%; Sm TGR block: 28µM*; AmpC inh no detg: -12%; RE007 growth inh: -20%; AmpC inh detg: 1%

Results for COCC(=O)Nc1cc(C)cn(Cc2cccc(C(F)(F)F)c2)c1=O ?
FBPA Giardia inh: -8%; Sm TGR block: -14%; AmpC inh no detg: 20%; RE007 growth inh: 3%; AmpC inh detg: inconclusive

What do the screens show for `COc1ccc(N2CCN(S(=O)(=O)c3cccc(C(F)(F)F)c3)CC2)cc1`?
FBPA Giardia inh: 0%; Sm TGR block: 0%; AmpC inh no detg: -12%; RE007 growth inh: 0%; AmpC inh detg: inconclusive

What do the screens show for `O=C(CC1C[C@H](C(=O)N2CCOCC2)[C@@]2(CCC3CCCC3)c3[nH]c4ccccc4c3CCN2C1=O)NCc1ccco1` (some centres undefined)?
AmpC inh no detg: -1%; RE007 growth inh: 10%

What do the screens show for `CC(NC(=O)CCl)c1ccccc1Br` (centres undefined)?
FBPA Giardia inh: -18%; Sm TGR block: 16µM*; AmpC inh no detg: -13%; RE007 growth inh: 0%; AmpC inh detg: 3%

How did CC1CCCN(S(=O)(=O)c2cnc[nH]2)C1 (centres undefined) do in these assays?
Sm TGR block: 1%; AmpC inh no detg: -10%; RE007 growth inh: -7%; AmpC inh detg: 1%

How did CCc1ccc(OCc2nnc(SCC(=O)NCC3CCCO3)n2C)cc1 (centres undefined) do in these assays?
FBPA Giardia inh: -2%; Sm TGR block: 3%; AmpC inh no detg: 32%; RE007 growth inh: -4%; AmpC inh detg: -6%
